Test results: PubChem BioAssay (EPA / NIEHS)
Active and inactive are the calls of the source. How the source made its calls: active means hit-call score of the fitted dose curve at least 0.9, where 1 is the maximum; inactive means score below 0.9.

How the values were obtained:
[1] = read-out: Tissue Factor, F3 (gene 2152); assay: BSK_CASM3C_TissueFactor: BioMAP Diversity Plus: CASM3C Assay for Tissue Factor Biomarker Activity (AID 2283052); conditions: primary human coronary artery smooth muscle cells; actives raise or lower the signal;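 further: cell surface tissue factor protein level read by ELISA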
[2] = read-out: Interferon-gamma inducible Protein 10 (IP10), CXCL10 (gene 3627); assay: BSK_hDFCGF_IP10: BioMAP Diversity Plus: hDFCGF Assay for Interferon-gamma inducible Protein 10 (IP10) Biomarker Activity (AID 2283053); conditions: primary human foreskin fibroblasts; actives raise or lower the signal
Summary of the method: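 Cells: human dermal foreskin fibroblasts. Exposure: 24 h post-dosing. Detection: IP-10 ELISA, with values expressed against DMSO controls and fitted in both directions.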

[3] = read-out: Urokinase-type plasminogen activator receptor (uPAR), PLAUR (gene 5329); assay: BSK_CASM3C_uPAR: BioMAP Diversity Plus: CASM3C Assay for Urokinase-type plasminogen activator receptor (uPAR) Biomarker Activity (AID 2283054); conditions: primary human coronary artery smooth muscle cells; actives raise or lower the signal;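 further: cell-surface uPAR protein level quantified by ELISA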
[4] = read-out: Vascular cell adhesion molecule 1 (VCAM1), VCAM1 (gene 7412); assay: BSK_CASM3C_VCAM1: BioMAP Diversity Plus: CASM3C Assay for Vascular cell adhesion molecule 1 (VCAM1) Biomarker Activity (AID 2283055); conditions: primary human coronary artery smooth muscle cells; actives raise or lower the signal;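 further: VCAM-1 protein level quantified by ELISA on the cells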
[5] = read-out: Epidermal growth factor receptor (EGFR), EGFR (gene 1956); assay: BSK_hDFCGF_EGFR: BioMAP Diversity Plus: hDFCGF Assay for Epidermal growth factor receptor (EGFR) Biomarker Activity (AID 2283057); conditions: primary human foreskin fibroblasts; actives raise or lower the signal
Summary of the method: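 Dosing human primary skin fibroblasts, then measuring surface EGFR by ELISA at 24 h, gives the endpoint; gains and losses relative to DMSO were fitted in both directions.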

[6] = read-out: Interleukin-8 (IL8), CXCL8 (gene 3576); assay: BSK_hDFCGF_IL8: BioMAP Diversity Plus: hDFCGF Assay for Interleukin-8 (IL8) Biomarker Activity (AID 2283058); conditions: primary human foreskin fibroblasts; actives raise or lower the signal
Summary of the method: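 Fibroblast monolayers (human foreskin, hDFCGF) received test chemical for 24 h before ELISA detection of IL-8; either increases or decreases relative to DMSO count as activity.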

[7] = BSK_hDFCGF_Proliferation: Cell Proliferation Assessment in the BioMAP Diversity Plus: hDFCGF Assay (AID 2283059); conditions: primary human foreskin fibroblasts;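 further: curves fitted for both rise and fall of signal versus DMSO baseline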
Summary of the method: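 Sub-confluent human foreskin fibroblast cultures receive test chemical […]. Relative cell number is quantified by sulforhodamine B staining (0.1%, after 10% TCA fixation) at 560 nm, with bidirectional fitting referenced to DMSO.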

[8] = read-out: Macrophage colony-stimulating factor (MCSF), CSF1 (gene 1435); assay: BSK_hDFCGF_MCSF: BioMAP Diversity Plus: hDFCGF Assay for Macrophage colony-stimulating factor (MCSF) Biomarker Activity (AID 2283060); conditions: primary human foreskin fibroblasts; actives raise or lower the signal
Summary of the method: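 fibroblasts (human foreskin, primary), 24 h post-dose; M-CSF by ELISA; bidirectional fit, DMSO = baseline.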

[9] = BSK_hDFCGF_SRB: Viability Assessment in the BioMAP Diversity Plus: hDFCGF Assay (AID 2283061); conditions: primary human foreskin fibroblasts;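 further: cells exposed to compound for 24 h before the read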
Summary of the method: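 SRB-based viability read on primary human skin fibroblasts at 24 h: TCA fixation, 0.1% dye, 560 nm. Gain or loss of signal is fitted against the DMSO negative control.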

[10] = read-out: TIMP metallopeptidase inhibitor 1 (TIMP1), TIMP1 (gene 7076); assay: BSK_hDFCGF_TIMP1: BioMAP Diversity Plus: hDFCGF Assay for TIMP metallopeptidase inhibitor 1 (TIMP1) Biomarker Activity (AID 2283062); conditions: primary human foreskin fibroblasts; actives raise or lower the signal
Summary of the method: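 Bidirectional curve fitting against DMSO baseline yielded this endpoint, based on ELISA detection of TIMP-1 in primary human foreskin fibroblasts exposed to compound for 24 h.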

[11] = read-out: Monokine induced gamma interferon (MIG), CXCL9 (gene 4283); assay: BSK_hDFCGF_MIG: BioMAP Diversity Plus: hDFCGF Assay for Monokine induced gamma interferon (MIG) Biomarker Activity (AID 2283063); conditions: primary human foreskin fibroblasts; actives raise or lower the signal
Summary of the method: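 Endpoint derived by bidirectional fitting relative to DMSO; MIG quantified via ELISA in primary human foreskin fibroblasts harvested 24 h after dosing.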

[12] = read-out: Matrix Metallopeptidase 1 (MMP1), MMP1 (gene 4312); assay: BSK_hDFCGF_MMP1: BioMAP Diversity Plus: hDFCGF Assay for Matrix Metallopeptidase 1 (MMP1) Biomarker Activity (AID 2283064); conditions: primary human foreskin fibroblasts; actives raise or lower the signal
Summary of the method: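 Human foreskin fibroblasts exposed to chemical for 24 h; MMP1 detected by ELISA, with DMSO as baseline for bidirectional fitting.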

[13] = read-out: Vascular cell adhesion molecule 1 (VCAM1), VCAM1 (gene 7412); assay: BSK_hDFCGF_VCAM1: BioMAP Diversity Plus: hDFCGF Assay for Vascular cell adhesion molecule 1 (VCAM1) Biomarker Activity (AID 2283065); conditions: primary human foreskin fibroblasts; actives raise or lower the signal;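 on AC50: VCAM-1 protein level quantified by ELISA after 24 h chemical exposure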
Summary of the method: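 Measured after 24 h chemical treatment of primary human skin fibroblasts, VCAM-1 was detected by ELISA and concentration-response analysed in both directions versus DMSO vehicle.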

[14] = read-out: Plasminogen activator inhibitor-1 (PAI1), SERPINE1 (gene 5054); assay: BSK_hDFCGF_PAI1: BioMAP Diversity Plus: hDFCGF Assay for Plasminogen activator inhibitor-1 (PAI1) Biomarker Activity (AID 2283066); conditions: primary human foreskin fibroblasts; actives raise or lower the signal
Summary of the method: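 Fibroblasts from human foreskin were treated with test chemical. After 24 h, PAI-1 was measured by ELISA. Activity was fitted in both directions relative to DMSO.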

[15] = read-out: Intercellular Adhesion Molecule 1 (ICAM1), ICAM1 (gene 3383); assay: BSK_KF3CT_ICAM1: BioMAP Diversity Plus: KF3CT Assay for Intercellular Adhesion Molecule 1 (ICAM1) Biomarker Activity (AID 2283067); conditions: primary human keratinocytes with fibroblasts; actives raise or lower the signal
Summary of the method: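 Bidirectional curve fitting against a DMSO baseline was applied to ICAM-1 ELISA signal from primary human skin co-cultures harvested 24 h after treatment, with SRB staining of parallel wells for overt cytotoxicity.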

[16] = read-out: Interferon-gamma inducible Protein 10 (IP10), CXCL10 (gene 3627); assay: BSK_KF3CT_IP10: BioMAP Diversity Plus: KF3CT Assay for Interferon-gamma inducible Protein 10 (IP10) Biomarker Activity (AID 2283068); conditions: primary human keratinocytes with fibroblasts; actives raise or lower the signal
Summary of the method: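 ELISA read-out of IP-10 after 24 h chemical dosing of human skin primary co-culture (keratinocytes, foreskin fibroblasts). Gain or loss of signal relative to DMSO, bidirectional curve fit.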

[17] = BSK_KF3CT_SRB: Viability Assessment in the BioMAP Diversity Plus: KF3CT Assay (AID 2283069); conditions: primary human keratinocytes with fibroblasts;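 further: read 24 h after compound addition; fitted for both signal gain and loss against DMSO baseline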
Summary of the method: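 Overt cytotoxicity is assessed as total protein by sulforhodamine B staining in parallel human skin co-cultures at 24 h after dosing. DMSO serves as negative control and baseline.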

[18] = read-out: Interleukin-1 alpha (IL1a), IL1A (gene 3552); assay: BSK_KF3CT_IL1a: BioMAP Diversity Plus: KF3CT Assay for Interleukin-1 alpha (IL1a) Biomarker Activity (AID 2283070); conditions: primary human keratinocytes with fibroblasts; actives raise or lower the signal
Summary of the method: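 Readout is IL-1a level by ELISA, compared bidirectionally with DMSO as baseline. Cells: human keratinocytes co-cultured with foreskin fibroblasts, harvested 24 h post-dose.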

[19] = read-out: TIMP metallopeptidase inhibitor 2 (TIMP2), TIMP2 (gene 7077); assay: BSK_KF3CT_TIMP2: BioMAP Diversity Plus: KF3CT Assay for TIMP metallopeptidase inhibitor 2 (TIMP2) Biomarker Activity (AID 2283071); conditions: primary human keratinocytes with fibroblasts; actives raise or lower the signal
Summary of the method: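 Chemicals were dosed onto human skin primary co-cultures of keratinocytes and foreskin fibroblasts, and TIMP-2 was measured by ELISA after 24 hours. Activity in either direction was fitted relative to DMSO.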

Measured: AC50

CCCCCCC(CCCCCCCCCCC(=O)OCC(COC(C)=O)OC(C)=O)OC(C)=O (stereo not drawn)
active: [7] 3.11 µM | [14] 0.818 µM
inactive: all other assays above

Cc1c(C)c2c(c(C)c1O)CCC(C)(COc1ccc(CC3SC(=O)NC3=O)cc1)O2 (stereo not drawn)
inactive: [1] | [3] | [4]
active: [2] 9.98 µM | [5] 8.04 µM | [6] 27.8 µM | [7] 6.8 µM | [8] 11.7 µM | [9] 19.2 µM | [11] 20 µM | [13] 11.8 µM | [14] 8.87 µM | [15] 14.1 µM | [16] 11.3 µM | [17] 13.8 µM | [18] 29.5 µM | [19] 20 µM

CCCCC(CC)COP(=O)(OCC(CC)CCCC)OCC(CC)CCCC (stereo not drawn)
active: [7] 7.49 µM
not listed: [12]
inactive: all other assays above

O=C1CCCCC1
not listed: [12]
inactive: all other assays above

COC(=O)CCC(=O)OC
inactive: all assays above

CC(C)c1cccc(C(C)C)c1NC(=O)NS(=O)(=O)c1cc(C(C)(C)O)co1
not listed: [12]
inactive: all other assays above

COC(=O)CCCC(=O)OC
not listed: [12]
inactive: all other assays above

NC(=Nc1ccccc1)Nc1ccccc1
active: [7] 30.3 µM | [8] 9.15 µM | [12] 3.71 µM
not listed: [11]
inactive: all other assays above

NC1CCCCC1
not listed: [12]
inactive: all other assays above
